Assay results from PubChem BioAssay AID652174 (National Center for Advancing Translational Sciences (NCATS), 2013).
Activity calls are given as the source filed them. Calls follow the shape of the dose curve; as a rule, active = well fitted curve in the direction sought with a large enough effect; inactive = no such curve, though single readings can be large or run the other way.

biological target: Ubiquitin carboxyl-terminal hydrolase 2 (Homo sapiens) (UniProt O75604); experiment: Confirmation Assay for Inhibitors of Ubiquitin-specific Protease USP2a Using CHOP2 as the Reporter: SAR; details: USP2 core, Ub-CHOP2 reporter, fluorescence 485/531
Excerpt: Homeostasis of cellular proteins is maintained through a combination of synthesis and degradation. The pathway that accounts for the majority of protein degradation is the ubiquitin-proteasomal pathway. Ubiquitin (Ub) is highly conserved in all cells and the generation of a multi-Ub chain typically targets proteins for degradation by the proteasome. However, ubiquitination is highly reversible and dynamic. Deubiquitination, the reverse process, is catalyzed through the action of enzymes referred to as isopeptidases or deubiquitinating enzymes (DUBs). This group of enzymes is collectively responsible for maintaining adequate pools of free ubiquitin and regulating the ubiquitination status of cellular proteins. […] Thus, this coupled assay gives a fluorescent read-out at excitation/emission wavelengths of 485/531. […]
The assay buffer, prepared fresh at the day of the assay, contains 20mM Tris-HCl pH 8.0, 2mM CaCl2, 2mM beta-Mercaptoethanol, 0.05% CHAPS. […] Plates were read after 60min RT incubation on a ViewLux (Perkin Elmer) plate reader using the following wavelengths Ex 485nm /Em 531nm. […] Concentration-response curves were fitted to the normalized data and the concentration-response curves were then classified based on curve quality (r2), response magnitude and degree of measured activity. The time zero reading was used to flag fluorescence artifacts. […]

Chain of Ubiquitin carboxyl-terminal hydrolase 2 (Homo sapiens) (O75604 whole entry, looked up): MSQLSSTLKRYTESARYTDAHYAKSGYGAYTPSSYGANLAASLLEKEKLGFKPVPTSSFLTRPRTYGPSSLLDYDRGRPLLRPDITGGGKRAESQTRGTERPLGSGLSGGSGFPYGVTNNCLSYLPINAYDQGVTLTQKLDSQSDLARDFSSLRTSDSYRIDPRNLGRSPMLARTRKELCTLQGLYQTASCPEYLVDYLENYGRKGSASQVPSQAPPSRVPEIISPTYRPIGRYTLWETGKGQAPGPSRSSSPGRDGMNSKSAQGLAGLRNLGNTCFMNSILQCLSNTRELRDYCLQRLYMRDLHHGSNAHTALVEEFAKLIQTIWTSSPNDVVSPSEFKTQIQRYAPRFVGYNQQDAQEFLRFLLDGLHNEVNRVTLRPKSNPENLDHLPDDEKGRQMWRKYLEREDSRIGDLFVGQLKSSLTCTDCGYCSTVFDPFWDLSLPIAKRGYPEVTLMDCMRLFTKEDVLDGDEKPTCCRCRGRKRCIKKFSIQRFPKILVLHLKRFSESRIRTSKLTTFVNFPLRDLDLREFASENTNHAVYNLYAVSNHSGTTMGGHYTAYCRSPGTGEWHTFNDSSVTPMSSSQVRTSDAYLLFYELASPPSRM

How did the Potency turn out when Cc1ccc(S(=O)(=O)Nc2ccccc2C(=O)Nc2nc(-c3ccccc3)cs2)cc1 was run?
Its Potency is 11.3 µM (active).

Cc1ccc(S(=O)(=O)Nc2ccccc2C(=O)Nc2nc(-c3ccc(Cl)cc3)cs2)cc1 was tested. Which Potency did it give?
The Potency was 5.65 µM (active).
